Laboratory results as given in PubChem BioAssay (Tox21).
Where “and” joins values, the source holds several entries; their conditions need not be identical. Equal entries are not always repeated. Records with an inconclusive call do not appear. A structure can be active in one record and inactive in another. Calls of active or inactive are those of the source. Calls come from the whole dose curve; as a rule, active = well fitted curve in the direction sought with a large enough effect in the repeat runs; inconclusive = weak or mixed curves; inactive = no such curve, though single readings can be large; an effect the other way counts as inactive or inconclusive.
% is set by controls: 0 for no effect and ±100 for the full control effect.

Test system: not listed separately
Test: Caspase-3/7 induction in CHO-K1 cells by small molecules, qHTS assay (AID 1346980); note: nearly all actives have a fitted effect of over 15% in size
Details: CHO-K1 caspase-3/7 induction, Caspase-Glo luminescence, 17 h; series mostly up to 92.4 µM; caspase-3/7 activation: at the top concentration
Procedure, shortened: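 Wild-type cells were seeded at 1,500 per well and settled 5 hr at 37 C, 5% CO2, then exposed to DMSO-dissolved compounds for 17 hr. Caspase-Glo 3/7 reagent was added, and luminescence was read after 30min at room temperature.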
In the case of `Nc1ccc(N=Nc2ccccc2)cc1`, the “caspase-3/7 activation” value is reported as -4.9% (inactive). With `CCN(CC)Cc1nccn1-c1ccc([N+](=O)[O-])cc1C(=O)c1ccccc1Cl` the “caspase-3/7 activation” value was -0.464% [at 42.5 µM] (inactive). In the case of `C=Cc1cccc(CCl)c1`, the “caspase-3/7 activation” value is reported as 1.68% [at 240 µM] (inactive). With `Oc1ccc2[nH]cc(CCCCN3CC=C(c4ccccc4)CC3)c2c1` the “caspase-3/7 activation” value was -0.101% [at 42.5 µM] (inactive). In the case of `S=C=NCCc1ccccc1`, the “caspase-3/7 activation” value is reported as 1.33% (inactive). For `N#Cc1c[nH]cc1-c1cccc2c1OC(F)(F)O2`, the “caspase-3/7 activation” value was 1.35% (inactive). For `c1ccc(N=NNc2ccccc2)cc1`, the Potency was “inactive”. With `CN1CCc2cc3c(cc2C1O)OCO3` (centres undefined) the “caspase-3/7 activation” value was -0.0781% (inactive). In the case of `O=C1C(Cl)=C(Cl)C(=O)C(Cl)=C1Cl`, the Potency is reported as “inactive”. With `ClC1=C(Cl)[C@]2(Cl)[C@@H]3[C@H]4C[C@H]([C@@H]5O[C@H]45)[C@@H]3[C@@]1(Cl)C2(Cl)Cl` the “caspase-3/7 activation” value was -1.32% (inactive).

Test system: not listed separately
Test: Caspase-3/7 induction in HepG2 cells by small molecules, qHTS cell viability counter screen (AID 1346981); note: nearly all actives have a fitted effect of over 30% in size; note: potency is the fitted concentration of half-maximal effect
Details: CellTiter-Fluor fluorescence, 17 h; series mostly up to 92.4 µM; activity change, negative = cytotoxicity: at the top concentration
Procedure, shortened: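 Multiplexed with the caspase-3/7 assay: HepG2 cells, 16 hr compound treatment, CellTiter-Fluor viability detection by fluorescence.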
For `Cc1ccccc1OP(=O)(Oc1ccccc1C)Oc1ccccc1C`, the “activity change, negative = cytotoxicity” value was -3.53% (inactive). For `CC(C)(C)c1ccc(OP(=O)(Oc2ccccc2)Oc2ccccc2)cc1`, the “activity change, negative = cytotoxicity” value was -5.37% (inactive). With `C[C@]12Cc3cn[nH]c3C[C@@H]1CC[C@@H]1[C@@H]2CC[C@@]2(C)[C@H]1CC[C@]2(C)O` the “activity change, negative = cytotoxicity” value was -3.2% [at 42.5 µM] (inactive). With `Cc1cc(C2CC2)nc(Nc2ccccc2)n1` the “activity change, negative = cytotoxicity” value was -0.674% (inactive). In the case of `CN1C2CCC(C)(C)C1CC(OC(=O)C(O)(c1cccs1)c1cccs1)C2` (centres undefined), the “activity change, negative = cytotoxicity” value is reported as -7.38% [at 42.5 µM] (inactive). For `CCN(CC)CCc1c[nH]c2ccccc12`, the “activity change, negative = cytotoxicity” value was -6.42% (inactive). In the case of `C#CCC1=C(C)C(OC(=O)C2C(C=C(C)C)C2(C)C)CC1=O` (centres undefined), the “activity change, negative = cytotoxicity” value is reported as -6.08% (inactive). With `O=[N+]([O-])c1cccc2cccc([N+](=O)[O-])c12` the “activity change, negative = cytotoxicity” value was 0.955% (inactive). For `CCOP(=O)(Sc1ccccc1)Sc1ccccc1`, the “activity change, negative = cytotoxicity” value was -2% (inactive). With `COc1ccc2[nH]cc(CCN(C(C)C)C(C)C)c2c1` the “activity change, negative = cytotoxicity” value was -9.73% (inactive). With `C[C@H]1[C@H](c2ccc(Cl)cc2)SC(=O)N1C(=O)NC1CCCCC1` the “activity change, negative = cytotoxicity” value was -6.15% (inactive). In the case of `CCOP(=O)(OCC)Oc1nc(Cl)c(Cl)cc1Cl`, the “activity change, negative = cytotoxicity” value is reported as 3.89% (inactive). With `c1ccc(Nc2ccc(Nc3ccccc3)cc2)cc1` the “activity change, negative = cytotoxicity” value was -26.3% (inactive). In the case of `c1csc(-c2ccc(-c3cccs3)s2)c1`, the “activity change, negative = cytotoxicity” value is reported as -10.6% (inactive). With `CCCCCCC[CH2][Sn]([Cl])([Cl])[CH2]CCCCCCC` the “activity change, negative = cytotoxicity” value was -1.68% (inactive). For `Nc1ccc(N=Nc2ccccc2)cc1`, the Potency was 36.4 µM (active). In the case of `Clc1ccc(C(c2ccc(Cl)cc2)C(Cl)Cl)cc1`, the Potency is reported as “inactive”. In the case of `S=C=NCCc1ccccc1`, the “activity change, negative = cytotoxicity” value is reported as -2.44% (inactive). With `c1ccc(N=NNc2ccccc2)cc1` the Potency was 28.3 µM (active). With `O=C1C(Cl)=C(Cl)C(=O)C(Cl)=C1Cl` the Potency was 54.3 µM (active). With `ClC1=C(Cl)[C@]2(Cl)[C@@H]3[C@H]4C[C@H]([C@@H]5O[C@H]45)[C@@H]3[C@@]1(Cl)C2(Cl)Cl` the “activity change, negative = cytotoxicity” value was 4.97% (inactive).

Target: Nuclear receptor subfamily 1 group I member 2 (Homo sapiens) (UniProt O75469)
Sequence (O75469 whole entry, looked up): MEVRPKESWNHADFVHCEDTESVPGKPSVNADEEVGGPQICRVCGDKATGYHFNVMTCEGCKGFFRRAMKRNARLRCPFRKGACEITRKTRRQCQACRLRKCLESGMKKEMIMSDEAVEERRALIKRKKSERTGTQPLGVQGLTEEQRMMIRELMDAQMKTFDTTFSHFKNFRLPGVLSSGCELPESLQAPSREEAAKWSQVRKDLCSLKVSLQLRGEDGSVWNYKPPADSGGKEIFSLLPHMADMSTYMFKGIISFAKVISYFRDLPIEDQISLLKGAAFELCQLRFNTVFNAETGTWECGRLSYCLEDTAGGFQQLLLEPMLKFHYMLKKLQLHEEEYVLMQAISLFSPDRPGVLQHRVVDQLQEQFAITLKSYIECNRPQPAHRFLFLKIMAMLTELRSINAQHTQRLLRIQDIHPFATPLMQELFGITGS
Test: Human pregnane X receptor (PXR) small molecule agonists, qHTS assay (AID 1346982); note: nearly all actives have a fitted effect of over 35% in size; note: potency is the fitted concentration of half-maximal effect
Details: PXR-Luc HepG2, CYP3A4 luciferase reporter, 24 h; series mostly up to 92.4 µM; activation: at the top concentration
Procedure, shortened: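 We seeded PXR-Luc HepG2 cells in assay medium containing 5% charcoal-stripped FBS, added compounds 5 hr later, incubated 24 hr, and read luminescence with ONE-Glo reagent.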
For `CCCC[N+]1(C)CCCC1` (tested in a mixture with another compound), the Potency was 69.4 µM (active). With `Cc1ccccc1OP(=O)(Oc1ccccc1C)Oc1ccccc1C` the Potency was 27.4 µM (active). For `CC(C)(C)c1ccc(OP(=O)(Oc2ccccc2)Oc2ccccc2)cc1`, the Potency was 13.8 µM (active). In the case of `C[C@]12Cc3cn[nH]c3C[C@@H]1CC[C@@H]1[C@@H]2CC[C@@]2(C)[C@H]1CC[C@]2(C)O`, the Potency is reported as 9.44 µM (active). In the case of `CCOP(=S)(NC(C)C)Oc1ccccc1C(=O)OC(C)C` (centres undefined), the Potency is reported as 3.06 µM (active). With `Cc1cc(C2CC2)nc(Nc2ccccc2)n1` the Potency was 54.5 µM (active). In the case of `CC1=C2C[C@H]3[C@@H](CC=C4C[C@@H](O)CC[C@@]43C)[C@@H]2CC[C@]12O[C@@H]1C[C@H](C)CN[C@H]1[C@H]2C`, the “activation” value is reported as 13.6% [at 42.5 µM] (inactive). With `Cc1ccc2cc3c(ccc4ccccc43)c3c2c1CC3` the Potency was 6.13 µM (active). In the case of `O=S1OCC2C(CO1)C1(Cl)C(Cl)=C(Cl)C2(Cl)C1(Cl)Cl` (centres undefined), the Potency is reported as 24.4 µM (active) and inactive. With `COP(=O)(OC)Oc1ccc([N+](=O)[O-])cc1` the “activation” value was 4.28% (inactive). For `CCCCCCCc1ccc(O)cc1`, the Potency was 61.1 µM (active). With `CCN(CC)CCc1c[nH]c2ccccc12` the “activation” value was -14.7% (inactive). For `C#CCC1=C(C)C(OC(=O)C2C(C=C(C)C)C2(C)C)CC1=O` (centres undefined), the Potency was 10.8 µM (active). For `CN1CCc2cc(Cl)c(O)cc2[C@H]2c3ccccc3CC[C@@H]21`, the “activation” value was 32.4% [at 42.5 µM] (inactive). In the case of `O=[N+]([O-])c1cccc2cccc([N+](=O)[O-])c12`, the Potency is reported as 30.8 µM (active). With `Oc1ccc([C@H]2CNCc3c2ccc(O)c3O)cc1O` the “activation” value was -7.09% [at 42.5 µM] (inactive). For `CO/N=C(\C(=O)OC)c1ccccc1CO/N=C(\C)c1cccc(C(F)(F)F)c1`, the Potency was 0.686 µM (active). For `CCOP(=O)(Sc1ccccc1)Sc1ccccc1`, the Potency was 34.4 µM (active). In the case of `FC(F)C(F)(F)OCC(Cn1cncn1)c1ccc(Cl)cc1Cl` (centres undefined), the Potency is reported as 27.1 µM (active). In the case of `COc1ccc2[nH]cc(CCN(C(C)C)C(C)C)c2c1`, the “activation” value is reported as 1.49% (inactive). For `C[C@H]1[C@H](c2ccc(Cl)cc2)SC(=O)N1C(=O)NC1CCCCC1`, the Potency was 6.86 µM (active). In the case of `CCOP(=O)(OCC)Oc1nc(Cl)c(Cl)cc1Cl`, the Potency is reported as 54.2 µM (active). For `c1ccc(Nc2ccc(Nc3ccccc3)cc2)cc1`, the Potency was 24.2 µM (active). In the case of `c1csc(-c2ccc(-c3cccs3)s2)c1`, the Potency is reported as 19.3 µM (active). For `Nc1ccc(N=Nc2ccccc2)cc1`, the Potency was 27.3 µM (active). For `Clc1ccc(C(c2ccc(Cl)cc2)C(Cl)Cl)cc1`, the Potency was 19.6 µM (active). With `CCN(CC)Cc1nccn1-c1ccc([N+](=O)[O-])cc1C(=O)c1ccccc1Cl` the Potency was 10.6 µM (active). For `C=Cc1cccc(CCl)c1`, the “activation” value was 9.78% [at 240 µM] (inactive). In the case of `S=C=NCCc1ccccc1`, the Potency is reported as 54.6 µM (active). For `N#Cc1c[nH]cc1-c1cccc2c1OC(F)(F)O2`, the Potency was 27.3 µM (active). For `c1ccc(N=NNc2ccccc2)cc1`, the Potency was 31.7 µM (active) and 30.6 µM (active). For `O=C1C(Cl)=C(Cl)C(=O)C(Cl)=C1Cl`, the Potency was 60.9 µM (active) and 61.1 µM (active). For `ClC1=C(Cl)[C@]2(Cl)[C@@H]3[C@H]4C[C@H]([C@@H]5O[C@H]45)[C@@H]3[C@@]1(Cl)C2(Cl)Cl`, the Potency was 5.44 µM (active).
